Screens: PubChem, University of Kansas High Throughput Screening Laboratory
mHTT CaM bind: mHTT-calmodulin interaction abrogation; AlphaScreen His-mHTT/GST-CaM binding, luminescence; inhibition, % at 15 µM; 3.6% of 190,000 active; AID 1671202
Pf apPOL inh: Pf-apPOL DNA polymerase inhibition. Recombinant Pf-apPOL, molecular beacon fluorescence, 1.5 h. inhibition, % at 10 µM. 0.25% of 210,000 active. AID 1794808
Of the large screens only hits and unclear results are named; the others gave an inactive call; ! = not active in a repeat. Hits are enriched below; roughly 3.5% of the tested compounds scored in any of these assays. No stated cut-off is given here; in the data, active means inhibition above about 50%; inactive means the rest.

Cc1ccc(S(=O)(=O)c2nc(-c3ccccc3Cl)oc2N2CCOCC2)cc1	none
CCOc1ccc2c(C)c(-c3ccc(OC)c(OC)c3)c(=O)oc2c1	none
CCC(Sc1nc2n[nH]c(C)c2c(=N)n1-c1ccc(Cl)c(C)c1)C(=O)NCCOC (stereo not drawn)	mHTT CaM bind 52
CCc1c(O)nc2ccccn2c1=O	Pf apPOL inh 73
COC(=O)c1cc(Nc2cccc(F)c2)c2cccc(F)c2n1	none
COc1cc(CN2CCc3c([nH]c4ccccc34)C2)c([N+](=O)[O-])cc1OC	mHTT CaM bind 66
CC(C)[C@H]1COCCS(=O)(=O)N1Cc1ccc(Cl)cc1	none
Cc1ccc(NC(=O)c2cccc([N+](=O)[O-])c2)c(C)c1	none
COc1cc(C)c(CN2CCc3c([nH]c4ccccc34)C2)cc1C	mHTT CaM bind 100
COc1ccccc1NC(=O)C1CCN(c2nccc(C)n2)CC1	none
COc1cccc(-n2nc(C(=O)N3CCOCC3)c3ccccc3c2=O)c1	none
CCN1CCn2c3c(c4cc(Cl)ccc42)CCCC31 (stereo not drawn)	none
Cc1nc2nc(SCC(=O)N3CCC(C)CC3)nn2c(C)c1Cc1ccc(Cl)cc1	mHTT CaM bind 52.0
O=C1C(NC2CCCCC2)=C(N2CCOCC2)C(=O)c2ccccc21	none
O=C(COc1ccccc1)Nc1ccc(O)c(-c2nc3ccccc3s2)c1	none
N#C/C(=C\c1cn[nH]c1-c1ccccc1)S(=O)(=O)c1ccc(Cl)cc1	mHTT CaM bind 89
CNC(=O)N1CCCC(c2cccc(C(=O)N3CCN(c4ccccc4Cl)CC3)c2)C1 (stereo not drawn)	none
CC1C(=O)N(c2cccc3ccccc23)CCN1C(=O)c1ccc(F)cc1 (stereo not drawn)	none
O=[N+]([O-])c1cc([N+](=O)[O-])c2cccnc2c1Nc1ccc(O)cc1	mHTT CaM bind 75
O=C(CSc1nc2c(c(=O)n1-c1ccccc1)SCC2)Nc1ccc2c(c1)OCCO2	none
Cc1nc(NC(=O)C2C3CCC(C3)C2C(=O)O)sc1-c1ccccc1 (stereo not drawn)	none
N#Cc1c(-c2cccs2)cc(-c2ccco2)[nH]c1=O	Pf apPOL inh 71.5 (no result: mHTT CaM bind)
Cc1ccc(NS(=O)(=O)c2cn(C)c3ncccc23)cc1	mHTT CaM bind 67, Pf apPOL inh 80
CCn1nccc1C(=O)N1CCCC2(C1)Nc1ccccc1NC2=NCc1ccccc1 (stereo not drawn)	none
Cn1cnc2c(=O)[nH]c(N)nc21	none (no result: Pf apPOL inh)
CCC1Oc2ccc(Cl)cc2N(CC(=O)NCCc2ccccc2)C1=O (stereo not drawn)	none
CN1CCN(c2ccc3c(c2)Oc2ccccc2CN(Cc2cn(Cc4ccc(C(F)(F)F)cc4)nn2)S3(=O)=O)CC1	mHTT CaM bind 72
COc1ccc(CN2CCC(C(=O)NCc3ccc(C)cc3)CC2)cc1OC	none
Cc1ccc(NS(=O)(=O)c2cccc3c2C(=O)c2ccccc2C3=O)c(C)c1	mHTT CaM bind 57
Cc1ccc2[nH]c(=O)c(-[n+]3ccccc3)c(-c3ccccc3)c2c1	none
CCSc1nc2nc3c(cc2c(=O)n1-c1ccccc1C)COC(C)(C)C3	none
O=C(NCCc1c[nH]c2ccccc12)c1cc2nc(-c3ccco3)cc(C(F)(F)Cl)n2n1	mHTT CaM bind 76
C=CCNC(=O)c1cc2c(=O)n3cccc(C)c3nc2n(Cc2cccnc2)c1=N	none
CSc1nnc(-c2nn(C)c3c2CN(C(=O)c2ccc(Br)cc2)CC3)n1C	none
O=C1N=c2ccc(F)cc2=C1c1sc(Nc2ccc(F)cc2)nc1O	none
O=C(Nc1nnc(-c2ccsc2)o1)c1cc(-c2ccccc2)on1	none
Cn1nc(COc2ccccc2)c2c1CCN(Cc1ccco1)C2	none
Cc1c(N=c2scc(-c3ccc(Cl)cc3)n2Cc2ccco2)c(=O)n(-c2ccccc2)n1C	mHTT CaM bind 60
CN(C)c1ccc(C(=O)N2CCCC2COc2ccc(C(=O)N3CCCC3)cc2)cc1 (stereo not drawn)	none
O=c1[nH]c2ccc(Cl)cc2c(-c2ccccc2)c1C1=NOC(c2ccc(F)cc2)C1 (stereo not drawn)	mHTT CaM bind 100
CCOc1ccc(N2COc3cc4c(cc3C2)OCO4)cc1	none
O=C(NCc1ccc(N2CCCC2)cc1)c1cccc(N2CCNC(c3ccccc3)C2)n1 (stereo not drawn)	mHTT CaM bind 82
CCC1CCCCN1C/C=C/c1ccccc1[N+](=O)[O-] (stereo not drawn)	none
CSC1=N/C(=C\c2cc(Br)ccc2OCC(=O)O)C(=O)S1	mHTT CaM bind 68
COc1ccc(-c2ccc(CCC(=O)O)n2-c2ccc(OC)cc2OC)cc1	none
COCCC1CCN(C(=O)CC2CCN(C(C)=O)CC2)CC1	none
COc1ccc(C=C2Oc3cc(OC(C)=O)cc(C)c3C2=O)cc1	none
CC(NS(=O)(=O)c1ccc([N+](=O)[O-])cc1)C(=O)O (stereo not drawn)	none
